Shown are actives, neighbours in structure and some others; about 10% of the full set was active somewhere.
HPGD block: blocks human HPGD enzyme activity; Potency, µM, without a hit: top-dose activity change, negative = inhibition, actives largely listed as inhibitors; purified HPGD, NADH fluorescence kinetic, PGE2 substrate; 4.3% of 150,000 active; AID 894; further: potency means the concentration at half of the fitted maximal effect
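20 nM HPGD preincubated 15 min at room temperature with compound in 50 mM Tris-HCl pH 8, 0.01% Tween 20. Started with 1 mM NAD+ and 30 uM prostaglandin E2; NADH fluorescence (360/450 nm) read 5 times over 30-s intervals, last minus first.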
ALDH1A1 block: blocks purified human ALDH1A1 activity; Purified ALDH1A1, NADH fluorescence, propionaldehyde substrate; 7.3% of 220,000 active; Potency, µM (doses to about 75.3 µM), inactives show at the top dose activity, negative = inhibition, hits mostly inhibitors; AID 1030; P00352;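 further: potency means the concentration at half of the fitted maximal effect; plate controls were no enzyme wells and a reference inhibitor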
Target sequence (P00352 whole entry, looked up): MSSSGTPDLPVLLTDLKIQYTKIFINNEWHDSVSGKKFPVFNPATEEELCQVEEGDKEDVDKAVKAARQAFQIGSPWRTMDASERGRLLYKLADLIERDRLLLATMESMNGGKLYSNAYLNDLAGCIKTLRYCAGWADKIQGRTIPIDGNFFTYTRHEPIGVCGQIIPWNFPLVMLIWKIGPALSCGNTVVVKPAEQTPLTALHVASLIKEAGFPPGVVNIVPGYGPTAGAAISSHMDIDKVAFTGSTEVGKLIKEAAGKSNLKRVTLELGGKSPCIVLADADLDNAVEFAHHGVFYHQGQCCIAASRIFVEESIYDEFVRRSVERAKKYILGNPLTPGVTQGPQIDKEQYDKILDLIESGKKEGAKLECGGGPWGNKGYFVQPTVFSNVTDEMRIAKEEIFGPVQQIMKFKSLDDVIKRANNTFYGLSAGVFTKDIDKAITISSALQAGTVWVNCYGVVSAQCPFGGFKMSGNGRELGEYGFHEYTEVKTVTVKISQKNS
LMNA splice mod: LMNA splicing modulation | HeLa LMNA splicing GFP/RFP minigene ratio, 48 h | 0.01% of 200,000 active | Potency, µM (top dose mostly 46.1 µM), without a hit: top-dose ratio change, negative = inhibition, most hits filed as inhibitors; active means well fitted inhibition curve with a large enough effect in the signal ratio, with a control signal flat, not every such curve was filed as active; inconclusive means small, poorly fitted or top-dose-only effect, or effect the other way, or a change in a side signal; the % refers to the signal ratio; further: potency means the concentration at half of the fitted maximal effect
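S3 HeLa cells stably expressing lamin A-EGFP splicing minigene plus DsRed2, 600 cells/well, 48 h compound exposure at 37C. Laser-scanning cytometry; analysed as GFP (500-530 nm)/RFP (575-640 nm) total intensity ratio; 0.5% DMSO vehicle.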
ALOX12 inhib: inhibitors of human 12-lipoxygenase (ALOX12) | AID 1452 | P18054 | 0.12% of 150,000 active | Potency, µM (doses to about 57.1 µM), without a hit: top-dose activity change, negative = inhibition, actives largely listed as inhibitors | purified 12-hLO, xylenol orange hydroperoxide absorbance; active means well fitted inhibition curve with a large enough effect; inconclusive means small, poorly fitted or top-dose-only effect; further: potency means the concentration at half of the fitted maximal effect; nearly all actives have a fitted effect of over 55% in size
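Purified human 12hLO (150 nM final) was preincubated with compounds for 15 min at room temperature in 25 mM Hepes pH 7.0, 0.01% Triton X-100, then reacted with 40 uM arachidonic acid for 30 min. Hydroperoxide was detected with ferrous iron/xylenol orange.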
PNC assembly inh: perinucleolar compartment assembly inhibition. PC3M PTB-GFP, PNC prevalence imaging, 16 h; hits give low values. activity change (PNC), negative = inhibition, % at 10 µM. AID 2417. 3.1% of 140,000 active;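 active means readout at or below -70, meaning at least 70% loss of cells showing the perinucleolar compartment, a nuclear body marking cancer cells; inconclusive means readout between -30 and a set limit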;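 further: plate controls were DMSO wells for no effect and camptothecin positive control wells for full effect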
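Compounds are pinned in duplicate onto adhered PC3M cells stably expressing GFP-tagged PTB and incubated 16 h at 37 C. Cells are then fixed, nuclei stained with Hoechst, and PNC-positive cells counted.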
* hit, by the source's call; [ ] = remark or other dose. Unless noted, the call rests on the fitted dose curve; in most records, active means well fitted inhibition curve with a large enough effect (not every such curve was filed as active); inconclusive means small, poorly fitted or top-dose-only effect, or another doubt; inactive means no such curve, though single readings can be large or run the other way. Unless noted, on the % scale 0 is the no-effect control and ±100 the full control effect.

Screening O=C(O)/C=C\C(=O)Nc1ccc(N2CCN(c3ccc(F)cc3)CC2)cc1 returned ALDH1A1 block 8.9µM*.
COc1ccc(-n2c(C)nc3sc4c(c3c2=O)CCC4)cc1 was read as ALDH1A1 block 8%.
For NC(=O)c1c(NC(=O)C2CCCO2)sc2c1CCCC2 (configuration not stated) the results were HPGD block 8.9µM*, ALDH1A1 block inconclusive, LMNA splice mod -11%, ALOX12 inhib -3% and PNC assembly inh inconclusive.
Screening O=Cc1cn(CCC(=O)O)nc1-c1cccc(Cl)c1 returned ALDH1A1 block -17% and LMNA splice mod -13%[46 µM].
Screening O=C(NC1CCCCC1NC(=O)c1ccco1)c1ccco1 (configuration not stated) returned HPGD block -9%, ALDH1A1 block 17%, LMNA splice mod 0%, ALOX12 inhib 1% and PNC assembly inh -85*.
`O=C(CCl)N=c1sccn1Cc1cccc2ccccc12` gave ALDH1A1 block 20µM* and LMNA splice mod 22%[46 µM].
For COc1ccc(OCCNc2c([N+](=O)[O-])c(=O)oc3ccccc23)cc1 the results were ALDH1A1 block 3% and LMNA splice mod 1%[46 µM].
For COc1ccc(N2CSC3=C(C#N)C(c4cccc(OC)c4OC)CC(=O)N3C2)cc1 (configuration not stated) the results were HPGD block 8.9µM*, ALDH1A1 block 13µM*, LMNA splice mod 4%, ALOX12 inhib -26% and PNC assembly inh 12.
For CCOc1ccc(OCCSc2nnnn2C2CCCCC2)cc1 the results were HPGD block -16%, ALDH1A1 block 16µM*, LMNA splice mod inconclusive, ALOX12 inhib 0% and PNC assembly inh 21.
Screening COc1cc(/C=C(\C#N)c2nc3ccccc3[nH]2)ccc1OC(=O)c1ccco1 returned HPGD block inconclusive, ALDH1A1 block inconclusive, LMNA splice mod -9%, ALOX12 inhib -5% and PNC assembly inh 33.
CC(C)(C)OC(=O)N1CCC(c2c(C(=O)NCc3ccc4c(c3)OCO4)cnn2-c2ccc(F)cc2F)CC1 was read as LMNA splice mod -9%[46 µM].
Screening S=C(N/N=C/c1ccc2ncccc2c1)Nc1cccnc1 returned ALDH1A1 block -9%.
Screening Clc1ccccc1Cn1nnc(-c2cccs2)n1 returned HPGD block -11%, ALDH1A1 block inconclusive, LMNA splice mod 4%, ALOX12 inhib -2% and PNC assembly inh 1.
For COc1ccccc1NC(=O)CCNS(=O)(=O)c1ccc2c(c1)CCCC(=O)N2 the results were LMNA splice mod 4%[46 µM].
For CCc1nnc(NC(=O)CSc2nc3cccnc3n2C2CCCCC2)s1 the results were HPGD block -9%, ALDH1A1 block 2%, LMNA splice mod inconclusive, ALOX12 inhib -7% and PNC assembly inh -30.
Screening C=CCSC1=C(C#N)C(c2ccccc2Cl)CC(=O)N1 (configuration not stated) returned HPGD block -14%, ALDH1A1 block 25µM*, LMNA splice mod 6%, ALOX12 inhib -5% and PNC assembly inh 18.
Screening CC(=O)NC(Cc1ccccc1C)C(=O)NC1CCN(C(=O)c2cccc(C)c2)CC1 (configuration not stated) returned ALDH1A1 block 20µM*.
Screening N#Cc1ccc(CN2CCC3(CC2)CCN(C(=O)c2ccco2)CC3)cc1 returned HPGD block -2%, ALDH1A1 block 2% and ALOX12 inhib 4%.
For COc1ccc(OC)c(Nc2nc(=O)c3cccnc3s2)c1 the results were ALDH1A1 block 2µM*.
`Cc1nn2c(N)c(C#N)cnc2c1-c1ccc(Cl)cc1` gave HPGD block inconclusive, ALDH1A1 block inconclusive, LMNA splice mod 2%, ALOX12 inhib 5% and PNC assembly inh 1.
Cc1ccccc1-c1cncnc1NCc1cccnc1 was read as ALDH1A1 block 17% and LMNA splice mod 1%.
`Cc1ccc(CSc2nc3c(c(=O)[nH]2)CCC3)cc1` gave HPGD block 10µM*, ALDH1A1 block 9%, LMNA splice mod -13%, ALOX12 inhib 1% and PNC assembly inh 2.
CCNc1ncc2nc(-c3ccccc3)c(=O)n(CCC#N)c2n1 was read as ALDH1A1 block inconclusive and LMNA splice mod -13%.
Screening O=C(CSC1=Nc2ccccc2N=C(c2ccc(F)cc2)C1)Nc1cccc(C(F)(F)F)c1 returned LMNA splice mod -16%[46 µM].
For Cn1nc([N+](=O)[O-])nc1N1CCOCC1 the results were HPGD block -9%, ALDH1A1 block 2%, LMNA splice mod -4%, ALOX12 inhib 1% and PNC assembly inh -11.
`COc1cc(NC(=O)CN2C(=O)c3ccccc3Sc3ccc(C(=O)N4CCCC4)cc32)cc(OC)c1` gave LMNA splice mod 5%[46 µM].
For COc1ccc(CCNC(=O)C2CCN(S(C)(=O)=O)CC2)cc1OC the results were HPGD block 0%, ALDH1A1 block 9%, LMNA splice mod 5%, ALOX12 inhib -1% and PNC assembly inh -10.
O=C(NCCc1csc(-c2cccnc2)n1)c1ccc(Br)o1 was read as HPGD block inconclusive, ALDH1A1 block 22µM*, LMNA splice mod -6%, ALOX12 inhib 2% and PNC assembly inh 1.
For Cc1ccc(Cn2c(CNS(=O)(=O)c3cccc([N+](=O)[O-])c3)nc3cccnc32)cc1 the results were LMNA splice mod 11%[46 µM].
O=C(CSc1nc2ccccc2s1)Nc1ccc2c(c1)oc1ccccc12 was read as HPGD block -14%, ALDH1A1 block 25µM*, LMNA splice mod -12%, ALOX12 inhib -4% and PNC assembly inh 31.
For O=C(CCn1c(=O)c2ccccc2n(CC(=O)NCCC2=CCCCC2)c1=O)NCc1ccco1 the results were HPGD block -13%, ALDH1A1 block 16µM*, LMNA splice mod 9%, ALOX12 inhib 5% and PNC assembly inh inconclusive.
Cc1ccc(CC2CC(=O)N(CCc3ccccc3)C2=O)cc1 (configuration not stated) was read as ALDH1A1 block -1% and LMNA splice mod 14%[46 µM].
CC(=O)C1=C(O)C(=O)N(CCN2CCOCC2)C1c1ccccc1 (configuration not stated) was read as HPGD block -15%, ALDH1A1 block 25µM*, LMNA splice mod 8%, ALOX12 inhib 11% and PNC assembly inh -14.
For O=C(Oc1ccccc1)N1CCC[C@@]2(CCN(c3ccncc3)C2)C1 the results were HPGD block 3%, ALDH1A1 block 3% and ALOX12 inhib -2%.

Screens from PubChem BioAssay.
